Compound activity (PubChem BioAssay)
hNpr1 antagonist – blocks ANP-stimulated signaling of human Npr1 receptor | P16066 | Potency, µM (series often up to 46.3 µM), inactives show at the highest dose activity change, negative = inhibition, actives largely listed as inhibitors | HEK293 hNpr1 GloSensor cGMP, ANP-stimulated luminescence | AID 1347048 | hit rate 1.6% among 76,000; calls by dose curve; note: % is set by controls: 0 for no effect and ±100 for the full control effect; nearly all actives have a fitted effect of over 60% in size
Target sequence (P16066 whole entry, looked up): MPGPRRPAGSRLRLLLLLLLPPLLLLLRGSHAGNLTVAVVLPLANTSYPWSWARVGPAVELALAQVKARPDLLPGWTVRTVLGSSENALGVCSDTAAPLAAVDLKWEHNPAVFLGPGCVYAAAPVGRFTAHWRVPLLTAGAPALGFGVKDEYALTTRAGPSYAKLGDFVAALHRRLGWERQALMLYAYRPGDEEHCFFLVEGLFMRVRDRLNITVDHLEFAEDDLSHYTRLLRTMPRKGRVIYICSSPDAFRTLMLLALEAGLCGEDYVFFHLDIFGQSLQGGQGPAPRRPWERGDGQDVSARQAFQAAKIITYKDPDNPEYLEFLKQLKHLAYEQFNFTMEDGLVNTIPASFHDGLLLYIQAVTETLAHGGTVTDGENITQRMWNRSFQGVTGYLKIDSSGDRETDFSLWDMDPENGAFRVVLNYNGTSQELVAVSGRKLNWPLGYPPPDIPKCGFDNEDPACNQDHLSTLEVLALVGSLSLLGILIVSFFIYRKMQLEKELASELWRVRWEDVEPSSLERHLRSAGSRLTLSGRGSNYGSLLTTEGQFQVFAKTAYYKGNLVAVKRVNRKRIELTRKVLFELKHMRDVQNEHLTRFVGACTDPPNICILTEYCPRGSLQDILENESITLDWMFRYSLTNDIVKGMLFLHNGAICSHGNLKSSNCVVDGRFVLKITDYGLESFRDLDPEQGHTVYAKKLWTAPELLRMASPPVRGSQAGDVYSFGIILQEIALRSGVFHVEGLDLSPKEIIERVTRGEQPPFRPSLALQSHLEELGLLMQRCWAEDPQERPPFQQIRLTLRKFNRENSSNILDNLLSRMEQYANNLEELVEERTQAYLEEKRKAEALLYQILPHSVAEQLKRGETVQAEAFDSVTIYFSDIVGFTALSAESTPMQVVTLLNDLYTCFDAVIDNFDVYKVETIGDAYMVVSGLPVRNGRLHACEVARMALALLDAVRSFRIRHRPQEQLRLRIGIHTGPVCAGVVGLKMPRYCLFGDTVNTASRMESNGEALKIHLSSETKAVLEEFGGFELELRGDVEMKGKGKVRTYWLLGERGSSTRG
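Compound pre-incubated 30 min at room temperature on GloSensor-loaded HEK293 cells stably carrying hNpr1 and the pGS-40F cGMP biosensor. Stimulation uses hNppA at 0.1 nM final; luminescence is taken at baseline and 20 min post-agonist.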
Luciferase inh – blocks purified firefly luciferase enzyme activity; P08659; purified P. pyralis luciferase, luminescence, biochemical; Potency, µM (series often up to 115 µM), usual class: inhibitors; hit rate 2.5% among 76,000; AID 1347043; note: % is set by controls: 0 for no effect and ±100 for the full control effect; nearly all actives have a fitted effect of over 65% in size
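Inhibitors were tested against purified firefly luciferase in a biochemical, low-substrate format (both substrates at 10uM) and luminescence measured with a CCD imager.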
HEK cytotox – kills HEK 293 cells. AID 1345083. hit rate 6.6% among 94,000. Potency, µM (highest dose often 115 µM), inactives show at the highest dose activity change, negative = cytotoxicity, actives largely listed as inhibitors. HEK 293 viability, ATP luminescence (CellTiter-Glo), 48-72 h; note: % is set by controls: 0 for no effect and ±100 for the full control effect; nearly all actives have a fitted effect of over 60% in size
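Cytotoxicity was scored by loss of ATP-coupled luminescence (CellTiter-Glo) in HEK 293 cells. Compound treatment ran 48 or 72 hr at 37 degree Celsius, 5% CO2, 95% humidity.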
NIH3T3 tox – kills NIH 3T3 cells; NIH 3T3 viability, CellTiter-Glo ATP luminescence, 48-72 h; Potency, µM (titrated, usually from 96.7 µM), without a hit: top-dose activity change, negative = cytotoxicity, most hits filed as inhibitors; hit rate 4.3% among 94,000; note: % is set by controls: 0 for no effect and ±100 for the full control effect; nearly all actives have a fitted effect of over 55% in size
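Cytotoxicity was measured by CellTiter-Glo ATP luminescence after 48 or 72 h compound exposure at 37 °C. Mouse NIH 3T3 fibroblasts were seeded at 400 cells/well and dosed by 23 nL pin transfer.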
Npr1 antag conf – confirmation of human Npr1 natriuretic peptide receptor antagonists | shares compounds with hNpr1 antagonist | HEK293 hNpr1 cGMP GloSensor luminescence, ANP-stimulated | Potency, µM (doses to about 57.6 µM), inactives show top-dose activity change, negative = inhibition, hits mostly inhibitors | hit rate 76% among 1,400 | AID 1347044; calls by dose curve; note: nearly all actives have a fitted effect of over 70% in size
Npr2 selectivity – antagonizes human Npr2, subtype selectivity check; HEK293 hNpr2 GloSensor cGMP luminescence, CNP-stimulated; hit rate 67% among 1,400; shares compounds with hNpr1 antagonist; Potency, µM (doses to about 57.6 µM), inactives show top-dose activity change, negative = inhibition, usual class: inhibitors; calls by dose curve; note: nearly all actives have a fitted effect of over 70% in size
FLuc counter – FLuc enzyme inhibition, Npr1 counter-screen; shares compounds with hNpr1 antagonist; purified FLuc enzyme, luminescence, Km substrate; Potency, µM (top dose mostly 57.6 µM), inactives show top-dose activity change, negative = inhibition, most hits filed as inhibitors; hit rate 0.7% among 1,400; note: 0% is about no effect
GloSensor cGMP – control cell line activity, Npr1 antagonist counter-screen | Potency, µM (titrated, usually from 57.6 µM), inactives show top-dose activity change, negative = inhibition, actives largely listed as inhibitors | hit rate 69% among 1,400 | shares compounds with hNpr1 antagonist | AID 1347051 | HEK293 GloSensor cGMP, SNP-stimulated, luminescence; calls by dose curve; note: % is set by controls: 0 for no effect and ±100 for the full control effect; nearly all actives have a fitted effect of over 70% in size
Numbers without * were called inactive; [ ] = dose if it differs, or a comment. In the library only some 11% were active in any assay of this set; here they are far more common. Unless noted, calls come from the whole dose curve; as a rule, active = well fitted curve in the direction sought with a large enough effect; inconclusive = small, poorly fitted or top-dose-only effect, or another doubt; inactive = no such curve, though single readings can be large; an effect the other way counts as inactive or inconclusive. Potency is the fitted concentration of half-maximal effect.

What do the screens show for `c1ccc(Nc2cc3c(cn2)CN(Cc2c[nH]c4ccccc24)CCN3)cc1`?
hNpr1 antagonist: inconclusive; Luciferase inh: inactive; HEK cytotox: inconclusive; NIH3T3 tox: 25µM*; Npr1 antag conf: 11µM*; Npr2 selectivity: 6.3µM*; FLuc counter: -25%[86.2 µM]; GloSensor cGMP: inconclusive

What do the screens show for `Cc1ccc(OCC(=O)N2CCC(Cc3nc(-c4ccc(F)cc4)no3)CC2)cc1`?
hNpr1 antagonist: 7.9µM*; Luciferase inh: inactive; HEK cytotox: inconclusive; NIH3T3 tox: inconclusive; Npr1 antag conf: 11µM*; Npr2 selectivity: 12µM*; FLuc counter: -4%; GloSensor cGMP: 9.7µM*

How did COCCOCC(=O)N1CCC2(CC1)CC(N(C1CC1)S(C)(=O)=O)CCO2 (stereo unspecified) do in these assays?
HEK cytotox: -1%; NIH3T3 tox: -18%

How did COc1ccccc1-n1cnc2cccnc21 do in these assays?
hNpr1 antagonist: 0%[70.6 µM]; Luciferase inh: inactive; HEK cytotox: inconclusive; NIH3T3 tox: inconclusive

What do the screens show for `N#Cc1ccc(CN2CCC3(CC2)CC(=O)c2ccc(Cl)cc2O3)cc1`?
hNpr1 antagonist: inconclusive; Luciferase inh: inactive; HEK cytotox: inconclusive; NIH3T3 tox: -26%

How did O=C(CC(c1ccc(F)cc1)c1cn(Cc2ccccc2)c2ccc([N+](=O)[O-])cc12)N1CCOCC1 (stereo unspecified) do in these assays?
hNpr1 antagonist: 10µM*; Luciferase inh: inactive; HEK cytotox: inconclusive; NIH3T3 tox: inconclusive; Npr1 antag conf: 24µM*; Npr2 selectivity: 24µM*; FLuc counter: 0%; GloSensor cGMP: 19µM*

What do the screens show for `CC(C)(C)OC(=O)N1CC(NCc2ccc(-c3ccc(OC(F)(F)F)cc3)cc2)C1`?
HEK cytotox: inconclusive; NIH3T3 tox: inconclusive; Npr1 antag conf: 22µM*; Npr2 selectivity: 22µM*; FLuc counter: -2%; GloSensor cGMP: 17µM*

What do the screens show for `COc1ccc(CCC(=O)N2CCC(Cc3nc(-c4ccc(F)cc4)no3)CC2)cc1`?
hNpr1 antagonist: 5.6µM*; Luciferase inh: inactive; HEK cytotox: inconclusive; NIH3T3 tox: inconclusive; Npr1 antag conf: 4.3µM*; Npr2 selectivity: 11µM*; FLuc counter: 0%; GloSensor cGMP: 11µM*

How did CCC1Oc2ccc(NC(=O)c3ccccc3OC(C)=O)cc2CN(Cc2ccccc2F)C1=O (stereo unspecified) do in these assays?
hNpr1 antagonist: 0.71µM*; Luciferase inh: inactive; HEK cytotox: 25µM*; NIH3T3 tox: 14µM*; Npr1 antag conf: 24µM*; Npr2 selectivity: 24µM*; FLuc counter: -4%; GloSensor cGMP: 22µM*

How did Cc1ccc(CNC(=O)c2ccc3c(c2)CN(Cc2ccc(N(C)C)cc2)CCO3)cc1 do in these assays?
hNpr1 antagonist: 11µM*; Luciferase inh: inactive; HEK cytotox: inconclusive; NIH3T3 tox: inconclusive; Npr1 antag conf: 24µM*; Npr2 selectivity: 27µM*; FLuc counter: 2%; GloSensor cGMP: 27µM*

How did COCCN1CCNc2cc(-c3cc(Cl)ccc3OC)ncc2C1 do in these assays?
hNpr1 antagonist: -2%[70.6 µM]; Luciferase inh: inconclusive; HEK cytotox: inconclusive; NIH3T3 tox: inconclusive

What do the screens show for `Fc1ccc(-c2cnc([C@@H]3COCCN3Cc3c[nH]c4ccccc34)[nH]2)c(F)c1`?
hNpr1 antagonist: 25µM*; Luciferase inh: inactive; HEK cytotox: 79µM*; NIH3T3 tox: inconclusive; Npr1 antag conf: 35µM*; Npr2 selectivity: 44µM*; FLuc counter: -6%[86.2 µM]; GloSensor cGMP: 40µM*

Results for COc1ccc(NC(=O)c2cc3n(n2)CC(c2ccc4c(c2)OCO4)OC3)cc1Cl (stereo unspecified) ?
hNpr1 antagonist: inconclusive; Luciferase inh: inactive; HEK cytotox: inconclusive; NIH3T3 tox: -4%; Npr1 antag conf: inconclusive; Npr2 selectivity: -26%; FLuc counter: -4%; GloSensor cGMP: inconclusive

What do the screens show for `COc1ccc(NC(=O)Cn2c(-c3ccccc3)nc(C)c(CCO)c2=O)cc1OC`?
hNpr1 antagonist: -4%; Luciferase inh: inactive; HEK cytotox: inconclusive; NIH3T3 tox: inconclusive

How did COCc1cc(N2CCC(c3cccc(OC)c3OC)C2)ncn1 (stereo unspecified) do in these assays?
hNpr1 antagonist: 3.2µM*; Luciferase inh: inactive; HEK cytotox: inconclusive; NIH3T3 tox: inconclusive; Npr1 antag conf: 3.1µM*; Npr2 selectivity: 4.8µM*; FLuc counter: -2%; GloSensor cGMP: 3.1µM*

Results for COc1ccc(-c2cc(N3CCCN(C(=O)c4ccc(F)c(Cl)c4)CC3)n[nH]2)cc1 ?
hNpr1 antagonist: inconclusive; Luciferase inh: inactive; HEK cytotox: inconclusive; NIH3T3 tox: inconclusive; Npr1 antag conf: 17µM*; Npr2 selectivity: 14µM*; FLuc counter: -1%; GloSensor cGMP: 6%

Results for O=C([C@H]1CCCN1C(=O)Nc1ccc(Cl)cc1)N1CCCC(c2nc3ccncc3[nH]2)C1 (stereo partly specified) ?
HEK cytotox: -20%; NIH3T3 tox: -17%

How did C[S+](=O)([O-])N1CCC(c2nnc3n2C(C(=O)NCc2cccc(Cl)c2)CC3)CC1 (stereo unspecified) do in these assays?
HEK cytotox: inactive; NIH3T3 tox: -8%

What do the screens show for `COc1ccc(C(=O)N[C@H]2CO[C@H]3[C@@H]2OC[C@@H]3n2cc(-c3ccccc3)nn2)cc1`?
hNpr1 antagonist: -29%[70.6 µM]; Luciferase inh: inactive; HEK cytotox: inconclusive; NIH3T3 tox: inconclusive

Results for O=C(NCC(F)(F)F)c1ccc2nc(-c3cccnc3)oc2c1 ?
HEK cytotox: inconclusive; NIH3T3 tox: -26%[138 µM]

Results for COc1cccc(CNc2cc(Cl)nc3ccnn23)c1 ?
hNpr1 antagonist: inconclusive; Luciferase inh: inactive; HEK cytotox: inconclusive; NIH3T3 tox: 28µM*; Npr1 antag conf: 40µM*; Npr2 selectivity: 35µM*; FLuc counter: 2%[86.2 µM]; GloSensor cGMP: 35µM*
